# Assay results: PubChem BioAssay (Tox21)
# Several values for one entry are separate records, joined by “and”; a condition that tells them apart may be missing. Equal entries are not always repeated. Records with an inconclusive call do not appear. A call without a number means that no potency is given here. More than one record can exist for a structure, and the calls need not agree. Activity calls are given as the source filed them. Calls follow the shape of the dose curve; as a rule, active = well fitted curve in the direction sought with a large enough effect in the repeat runs; inconclusive = weak or mixed curves; inactive = no such curve, though single readings can be large; an effect the other way counts as inactive or inconclusive.
# Key:
# [1] = qHTS RealTime-Glo MT Cell Viability Assay in HepG2 cells - 8 hour (AID 1224873); also: nearly all actives have a fitted effect of over 55% in size; also: potency is read from the fitted curve at half-maximal effect
# Procedure, shortened: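 HepG2 cells mixed with RealTime-Glo MT reagents (NanoLuc plus cell-permeant prosubstrate) were seeded at 600 cells/well, incubated 5 h at 37 C/5% CO2, then pinned with compounds in DMSO; nonlytic luminescence tracked viability during 40 h treatment.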
# [2] = qHTS RealTime-Glo MT Cell Viability Assay in HEK293 cells - 40 hour (AID 1224874); details: RealTime-Glo luminescence; max response: stronger effect = lower value; also: nearly all actives have a fitted effect of over 50% in size; also: potency is read from the fitted curve at half-maximal effect
# Procedure, shortened: (§1)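 qHTS format; HEK293 cells with NanoLuc/prosubstrate reagent, 37 C/5% CO2 for 5 h pre-dosing; compounds 23 nL in DMSO; luminescence at each time point reflects viable cells.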
# [3] = A CellTox Green Cytotoxicity Assay to monitor cytotoxicity in HEK293 cells - 24 hour (AID 1224875); also: series mostly up to about 77 µM; nearly all actives have a fitted effect of over 45% in size
# Procedure, shortened: (§2)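 Each value comes from one timepoint of a single continuous run in which HEK293 cells with CellTox Green were exposed to compound for up to 40 h at 37 C, dye fluorescence rising with cell death.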
# [4] = A CellTox Green Cytotoxicity Assay to monitor cytotoxicity in HepG2 cells - 16 hour (AID 1224876); also: nearly all actives have a fitted effect of over 45% in size; also: potency is read from the fitted curve at half-maximal effect
# Procedure, shortened: (§3)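 Continuous culture of HepG2 cells with a membrane-impermeant DNA dye; rising fluorescence marks dead cells. Compound exposure lasted up to 40 h at 37 C, with reads every 8 h from 0 h.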
# [5] = qHTS RealTime-Glo MT Cell Viability Assay in HepG2 cells - 32 hour (AID 1224877); also: nearly all actives have a fitted effect of over 55% in size; also: potency is read from the fitted curve at half-maximal effect
# Procedure, shortened: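 HepG2 cells (600/well) were dispensed with RealTime-Glo reagents, incubated 5 h at 37 °C, then treated with compounds in DMSO for up to 40 h. Nonlytic NanoLuc luminescence reflecting viable cells was read at each stated time point.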
# [6] = A CellTox Green Cytotoxicity Assay to monitor cytotoxicity in HepG2 cells - 24 hour (AID 1224878); also: nearly all actives have a fitted effect of over 45% in size; also: potency is read from the fitted curve at half-maximal effect
# Procedure, shortened: as §3
# [7] = A CellTox Green Cytotoxicity Assay to monitor cytotoxicity in HepG2 cells - 40 hour (AID 1224879); also: nearly all actives have a fitted effect of over 40% in size; also: potency is read from the fitted curve at half-maximal effect
# Procedure, shortened: as §3
# [8] = qHTS RealTime-Glo MT Cell Viability Assay in HEK293 cells - 0 hour (AID 1224880); also: top concentration of the series differs between compounds; nearly all actives have a fitted effect of over 45% in size
# Procedure, shortened: as §1
# [9] = A CellTox Green Cytotoxicity Assay to monitor cytotoxicity in HEK293 cells - 32 hour (AID 1224881); also: nearly all actives have a fitted effect of over 40% in size; also: potency is read from the fitted curve at half-maximal effect
# Procedure, shortened: as §2
# [10] = A CellTox Green Cytotoxicity Assay to monitor cytotoxicity in HepG2 cells - 0 hour (AID 1224882); also: nearly all actives have a fitted effect of over 35% in size; also: potency is read from the fitted curve at half-maximal effect
# Procedure, shortened: as §3
Compound,Potency [1],max response [2],Potency [3],Potency [4],Potency [5],Potency [6],Potency [7],outcome [8],Potency [9],Potency [10],Potency [2]
O=C(O)CCl,inactive,1.08% (inactive) and -1.37% (inactive),inactive,inactive,inactive,inactive,inactive,inactive,inactive,inactive,
CCCC[N+]1(C)CCCC1,inactive,0.73% (inactive) [middle of 7 runs],inactive,inactive,inactive,inactive,inactive,inactive,inactive,inactive,
Nc1ccc(Cl)cc1,inactive,-5.43% (inactive) and 1.39% (inactive),inactive,inactive,inactive,inactive,inactive,inactive,inactive,inactive,
CCCCCCCCCCn1cc[n+](C)c1,inactive,,inactive,inactive,inactive,44.1 µM (active) and inactive,44.1 µM (active) and 48.9 µM (active),inactive,inactive,inactive,
CCCC[n+]1ccccc1,inactive,,inactive,inactive,inactive,inactive,inactive,inactive,inactive,inactive,
CCC(=O)C(CC(C)N(C)C)(c1ccccc1)c1ccccc1 (stereo unspecified),inactive,,inactive,inactive,inactive,39.1 µM (active) and inactive,43.8 µM (active) and 48.6 µM (active),inactive,inactive,inactive,24.4 µM (active)
Cc1cc(Cl)ccc1OCC(=O)O,inactive,23.3% (inactive) and 12.2% (inactive) and 10.9% (inactive),inactive,inactive,inactive,inactive,inactive,inactive,inactive,inactive,
O=[N+]([O-])O,inactive,,inactive,inactive,inactive,inactive,inactive,inactive,inactive,inactive,
CCCC[N+]1(C)CCCCC1,inactive,-0.0247% (inactive) [middle of 5 runs],inactive,inactive,inactive and 48.8 µM (active),inactive,inactive,inactive,inactive,inactive,
COP(=O)(OC)OC=C(Cl)Cl,inactive,12.8% (inactive) and 2.89% (inactive) and 15.7% (inactive),inactive,inactive,inactive,inactive,inactive,inactive,inactive,inactive,
CCNc1nc(Cl)nc(NCC)n1,inactive,-0.397% (inactive) and 5.74% (inactive) and 5.58% (inactive),inactive,inactive,inactive,inactive,inactive,inactive,inactive,inactive,
O=C(O)CC(O)(CC(=O)O)C(=O)O,inactive,6.24% (inactive) and 7.96% (inactive) and 3.83% (inactive),inactive,inactive,inactive,inactive,inactive,inactive,inactive,inactive,
CCCC[n+]1ccc(C)cc1,inactive,,,inactive and 54.7 µM (active),inactive,inactive and 48.7 µM (active),inactive and 48.7 µM (active),inactive,inactive and 21.8 µM (active),inactive,
CCC[N+]1(C)CCCC1,inactive,,inactive,inactive,inactive and 49.3 µM (active),inactive,inactive,inactive,inactive,inactive,
CC(Cl)(Cl)C(=O)O,inactive,2.34% (inactive) and 8.45% (inactive) and 2.19% (inactive),inactive,inactive,inactive,inactive,inactive,inactive,inactive,inactive,
CCCCCCCCn1cc[n+](C)c1,inactive,,inactive,inactive,inactive,inactive,inactive,inactive,21.7 µM (active) and inactive,inactive,3.46 µM (active) [middle of 4 runs]
Cc1cc(Cl)ccc1N,inactive,9.86% (inactive) and 3.76% (inactive) and 5.35% (inactive),,inactive and 38.9 µM (active),inactive,inactive and 38.9 µM (active),inactive and 38.9 µM (active),inactive,inactive and 38.9 µM (active),inactive and 38.9 µM (active),

Compound,Potency [1],max response [2],Potency [3],Potency [4],Potency [5],Potency [6],Potency [7],outcome [8],Potency [9],Potency [10],Potency [2]
C=CCOC(Cn1ccnc1)c1ccc(Cl)cc1Cl (stereo unspecified),inactive,,,inactive,inactive,49.1 µM (active),49.1 µM (active),inactive,55.1 µM (active) and inactive,inactive,17.4 µM (active) and 38.9 µM (active)
Cc1cc(-c2ccc(N)c(C)c2)ccc1N,inactive,-20.5% (inactive) and -19.5% (inactive) and -26% (inactive),inactive,inactive,inactive,inactive and 43.6 µM (active),inactive and 43.6 µM (active),inactive,inactive,inactive,
CCCCCCCCCCCCOS(=O)(=O)O,inactive,,,49 µM (active) and inactive,inactive,49 µM (active) and inactive,49 µM (active) and inactive,inactive,,inactive,
Nc1ccc(-c2ccc(N)c(Cl)c2)cc1Cl,inactive and 43.6 µM (active),,,inactive and 43.6 µM (active),inactive and 49 µM (active),inactive and 27.5 µM (active),15.6 µM (active) and 12.9 µM (active) and 27.5 µM (active),inactive,inactive and 49 µM (active),inactive and 43.6 µM (active),12.4 µM (active) and 14.4 µM (active) and 12.3 µM (active)
CNC,inactive,5.34% (inactive) and 10.3% (inactive),inactive,inactive,inactive,inactive,inactive,inactive,inactive,inactive,
N#CS,inactive,6.52% (inactive) [middle of 4 runs],inactive,inactive,inactive,inactive,inactive,inactive,inactive,inactive,
CCCCCCCCCCCCn1cc[n+](C)c1,49.4 µM (active) and inactive,14.2% (inactive),,,,,,inactive,,inactive,
COCC(=O)N(c1c(C)cccc1C)C(C)C(=O)OC (stereo unspecified),inactive,7.37% (inactive) and 3.62% (inactive) and 0.316% (inactive),inactive,inactive,inactive,inactive,inactive,inactive,inactive,inactive,
Nc1ccccc1,inactive,-1.34% (inactive) [middle of 4 runs],inactive,inactive,inactive,inactive,inactive,inactive,inactive,inactive,
CC[N+](CC)(CC)CC,inactive,2.86% (inactive) and 1.18% (inactive) and -0.431% (inactive),inactive,inactive,inactive,inactive,inactive,inactive,inactive,inactive,
CCCCCCn1cc[n+](C)c1,inactive,,inactive,inactive,inactive and 50 µM (active),inactive,inactive,inactive,inactive,inactive,19.7 µM (active) [middle of 5 runs]
CCn1cc[n+](C)c1C,inactive,-4.04% (inactive) and 1.14% (inactive) and -16.1% (inactive),inactive,inactive,inactive,inactive,inactive,inactive,inactive,inactive,
O=C(O)c1ccccc1O,inactive,2.39% (inactive) [middle of 5 runs],inactive,inactive,inactive,inactive,inactive,inactive,inactive,inactive,
CN(C)[C@@H]1C(=O)C(C(N)=O)=C(O)[C@@]2(O)C(=O)C3=C(O)c4c(O)cccc4[C@@](C)(O)[C@H]3[C@H](O)[C@@H]12,inactive,8.46% (inactive) [middle of 4 runs],inactive,inactive,inactive,inactive,inactive,inactive,inactive,inactive,
CCCCn1cc[n+](C)c1,inactive,,inactive,inactive,inactive and 44.3 µM (active),inactive,inactive,inactive,inactive,inactive,
O=S(=O)(O)O,inactive,-2.52% (inactive) [middle of 6 runs],inactive,inactive,inactive,inactive,inactive,inactive,inactive,inactive,
